Test systems include HCT-15 colon; HT29 colon; SNB-75 CNS; SNB-19 CNS; PC-3 prostate; SK-MEL-5 melanoma; UACC-62 melanoma; LOX IMVI melanoma; SK-MEL-28 melanoma; SK-MEL-2 melanoma; EKVX NSCLC; SN12C renal; UO-31 renal; TK-10 renal; ACHN renal; CAKI-1 renal; A498 renal; CCRF-CEM leukemia; MOLT-4 leukemia; U251 CNS.
Assay in all cases: NCI-60 one-dose screen, 48 h (100 = growth as untreated, 0 = no growth, -100 = all killed)
Common to all, as to conditions: 10 µM

SMILES strings stand for the structures. The panel holds about 83,000 compounds, 20% with a hit somewhere; the sample as a whole holds those more often.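 Treatment: one concentration, 48 hours, 96-well format. Scoring: percent growth, with anything below 10 considered active.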 Values without a mark were called inactive. The source made the active and inactive calls.

Turning to `O=C1NC(=NC2CCCCCC2)N/C1=C\c1ccc2ncoc2c1`, the growth was 13% with HCT-15 colon; 56.1% with HT29 colon; 14.7% with SNB-75 CNS; 29.7% in the experiment on SNB-19 CNS; 53.8% in the experiment on PC-3 prostate; 21.1% with SK-MEL-5 melanoma. Moreover, the growth was 19.3% in the experiment on UACC-62 melanoma; 22.2% in the experiment on LOX IMVI melanoma; 27.5% in the experiment on SK-MEL-28 melanoma; 22.9% with SK-MEL-2 melanoma; 38.8% in the experiment on EKVX NSCLC; 21.1% in the experiment with SN12C renal. The growth is 4.42% (active) in the experiment with UO-31 renal; 43.8% in the experiment on TK-10 renal; 9.91% (active) with ACHN renal; 10% in the experiment on CAKI-1 renal; -9.1% (active) in the experiment with A498 renal; 18% in the experiment with CCRF-CEM leukemia. In addition, the growth with MOLT-4 leukemia was 38.2%.

As to `CC(=O)Nc1ccc(-c2cn(-c3cccc(C(=O)Nc4cc(CN5CCOCC5)cc(C(F)(F)F)c4)c3)nn2)cn1`, the growth in the experiment with HCT-15 colon was -86.2% (active); in the experiment on HT29 colon, -11.4% (active); in the experiment with SNB-75 CNS, -78% (active); with SNB-19 CNS it was -88.5% (active); with PC-3 prostate, -69.7% (active); in the experiment with SK-MEL-5 melanoma, -100% (active). For the same molecule, the growth in the experiment with UACC-62 melanoma was -98.1% (active); with LOX IMVI melanoma, -98.6% (active); in the experiment on SK-MEL-28 melanoma, -99.2% (active); in the experiment with SK-MEL-2 melanoma, -84.6% (active); in the experiment with EKVX NSCLC, -88.1% (active); in the experiment on SN12C renal, -93.2% (active). Besides, the growth with UO-31 renal is -93.5% (active); with TK-10 renal it was -99.3% (active); in the experiment on ACHN renal, -100% (active); with CAKI-1 renal it was -91.9% (active); with A498 renal it was -95.5% (active); in the experiment with CCRF-CEM leukemia, -5.47% (active). Besides, the growth in the experiment on MOLT-4 leukemia is -22.2% (active).

`C=C1CC[C@H](C(=C)C)[C@H]2C=C(C)C(=O)C3=C(C(=O)[C@@](C)(O)C3)[C@H]12`: the growth in the experiment on HCT-15 colon was -80.8% (active); in the experiment on HT29 colon, -37.6% (active); with SNB-19 CNS it was -90.9% (active); with U251 CNS, -95.9% (active); with PC-3 prostate it was -73.2% (active); in the experiment with SK-MEL-5 melanoma, -90.4% (active). The growth with UACC-62 melanoma is -53.5% (active); in the experiment with LOX IMVI melanoma, -75.9% (active); with SK-MEL-28 melanoma it was -89.2% (active); in the experiment on SK-MEL-2 melanoma, -88.6% (active); in the experiment with EKVX NSCLC, -78.5% (active); in the experiment on SN12C renal, -50.8% (active). Besides, the growth was -99.8% (active) in the experiment with UO-31 renal; -97% (active) with TK-10 renal; -98.3% (active) in the experiment on ACHN renal; -78.9% (active) in the experiment with CAKI-1 renal; -93.2% (active) in the experiment on A498 renal; -5.05% (active) in the experiment with CCRF-CEM leukemia.

With `COc1ccc(C(=O)Nc2ccc(-c3ccc4c(c3)NC(=O)/C4=C\c3ccc[nH]3)cc2)cc1`, the growth is 15.2% with HCT-15 colon; 15.6% in the experiment with HT29 colon; -11% (active) with SNB-75 CNS; 60.8% in the experiment with SNB-19 CNS; 27.5% with PC-3 prostate; 49.1% with SK-MEL-5 melanoma. The growth is 78.1% with UACC-62 melanoma; 5.2% (active) with LOX IMVI melanoma; 88.8% in the experiment with SK-MEL-28 melanoma; 99.5% in the experiment on SK-MEL-2 melanoma; 7.85% (active) in the experiment on EKVX NSCLC; 64.9% in the experiment on SN12C renal. The growth was 81.3% in the experiment with UO-31 renal; 98.8% in the experiment with TK-10 renal; 60.7% in the experiment with ACHN renal; 72.7% in the experiment with CAKI-1 renal; 118% in the experiment on A498 renal; 26% with CCRF-CEM leukemia.

Take `Cc1ccc(-c2nc3ccc(C(=O)N=Nc4c(O)[nH]c5ccc(Cl)cc45)cc3[nH]2)cc1`: the growth with HCT-15 colon is 67.7%; with HT29 colon, 13.2%; in the experiment on SNB-75 CNS it was -49.3% (active); in the experiment with SNB-19 CNS, -24% (active); in the experiment on PC-3 prostate, -51.9% (active); in the experiment with SK-MEL-5 melanoma, 22.1%. The growth with UACC-62 melanoma was 22.6%; in the experiment on LOX IMVI melanoma, -100% (active); in the experiment with SK-MEL-28 melanoma, -1.61% (active); with SK-MEL-2 melanoma it was 57.3%; in the experiment on EKVX NSCLC it was 37.9%; in the experiment with SN12C renal it was 23%. Besides, the growth in the experiment on UO-31 renal is 72.4%; with TK-10 renal, 65.6%; in the experiment on ACHN renal, 55.1%; in the experiment with CAKI-1 renal, 58%; with A498 renal it was 119%; with CCRF-CEM leukemia, -31.7% (active).

For `O=C1CCC(N2Cc3c(C#CCCCNC(=O)c4ccc(NC(=O)[C@@H]5NC6(CCCCC6)[C@@]6(C(=O)Nc7cc(Cl)ccc76)[C@H]5c5cccc(Cl)c5F)cc4)cccc3C2=O)C(=O)N1` (stereo partly drawn), the growth was 41.8% in the experiment on HCT-15 colon; 51.5% in the experiment on HT29 colon; 56.1% with SNB-75 CNS; 58.8% with SNB-19 CNS; 51.8% in the experiment with PC-3 prostate; 5.4% (active) with SK-MEL-5 melanoma. Further, the growth with UACC-62 melanoma is 17.3%; in the experiment with LOX IMVI melanoma, 27.5%; in the experiment with SK-MEL-28 melanoma, 62.2%; with EKVX NSCLC it was 51.6%; with SN12C renal it was 74.3%; in the experiment on UO-31 renal it was 30.3%. Besides, the growth in the experiment with TK-10 renal is 79.8%; with ACHN renal, 26.2%; in the experiment on CAKI-1 renal, 36.1%; in the experiment on A498 renal, 94.9%; in the experiment on CCRF-CEM leukemia, 47.9%.

As to `C=C[C@H]1[C@H](O[C@@H]2OC(CO)[C@@H](O)[C@H](O)C2OC(=O)c2c(O)cc(O)cc2-c2cccc(O)c2)OC=C2C(=O)OCC[C@H]21` (stereo partly drawn), the growth in the experiment with HCT-15 colon was 93.7%; in the experiment with HT29 colon, 108%; in the experiment with SNB-19 CNS, 97.2%; in the experiment on U251 CNS, 104%; in the experiment with PC-3 prostate, 103%; in the experiment on SK-MEL-5 melanoma, 100%. For the same molecule, the growth was 98% in the experiment with UACC-62 melanoma; 99.3% in the experiment on LOX IMVI melanoma; 102% with SK-MEL-28 melanoma; 106% in the experiment on SK-MEL-2 melanoma; 93.8% with EKVX NSCLC; 102% in the experiment on SN12C renal. The growth with UO-31 renal is 89.3%; in the experiment on TK-10 renal it was 102%; with ACHN renal it was 105%; in the experiment with CAKI-1 renal, 93.9%; with A498 renal it was 106%; in the experiment with CCRF-CEM leukemia, 106%.

With `COc1cccc(C(N)=Nc2ccc(OCCCCCCn3cncn3)cc2)c1`, the growth in the experiment on HCT-15 colon is 16.8%; with HT29 colon it was -27.9% (active); in the experiment on SNB-75 CNS, 54.4%; with SNB-19 CNS, 37.6%; in the experiment on PC-3 prostate it was 34.4%; in the experiment on UACC-62 melanoma, 36.4%. Further, the growth with LOX IMVI melanoma is 36%; in the experiment with SK-MEL-28 melanoma, 51.4%; in the experiment on SK-MEL-2 melanoma, 27.3%; in the experiment on EKVX NSCLC it was 42%; with SN12C renal, 30.2%; in the experiment with UO-31 renal, 45.4%. The growth is 64.3% with TK-10 renal; 45% in the experiment on ACHN renal; 39.1% in the experiment on CAKI-1 renal; 113% in the experiment with A498 renal; 10.4% with CCRF-CEM leukemia.

Consider `CCOC(=O)CNC(=O)CN(Cc1ccccc1)C(=O)[C@@]1(C)CCC[C@]2(C)[C@H]3C[C@H]4C(C(C)C)=C[C@]3(CC[C@H]21)[C@@H]1C(=O)OC(=O)[C@@H]14`, for which the growth in the experiment with HCT-15 colon was 18%; with HT29 colon, 42%; with SNB-75 CNS, 81.7%; in the experiment with SNB-19 CNS, 67.7%; with PC-3 prostate it was 39.2%; in the experiment with SK-MEL-5 melanoma it was 83.5%. Moreover, the growth was 64.4% in the experiment on UACC-62 melanoma; 24% in the experiment with LOX IMVI melanoma; 82.5% with SK-MEL-28 melanoma; 82.3% with SK-MEL-2 melanoma; 67.6% in the experiment on EKVX NSCLC; 69% in the experiment on SN12C renal. In addition, the growth in the experiment with UO-31 renal was 65.5%; in the experiment with TK-10 renal, 90.3%; in the experiment on ACHN renal, 57%; in the experiment on CAKI-1 renal, 88.3%; in the experiment with A498 renal, 110%; in the experiment on CCRF-CEM leukemia it was 15.6%. Further, in the experiment with MOLT-4 leukemia, the growth was 27.8%.

For the origin of these results see PubChem BioAssay (NCI).
